In all, about 9,900 sequences were measured (“r (bound/input frequency ratio)”: median about 0.7, highest 2% from about 6.5 on). Only a selection was taken, and the highest values are over-represented in it overall.

First the molecules themselves.
B1: ENSMUSG00000042529.105|Kcnj12 (ssRNA)
RNA: GGGAGUUCUACAGUCCGACGAUCGCUUCGAUAUCCGCAUGCUAAGGUCUGUUUUCUCCCUCACGUGGGCCAGGGCCUUAAGCGAGUUGUCAUGCUUAAGGAUGAAUCAGGCUGCUUGUGACCAUGUUAACGAUUCUAAUAAAGUGUCUGGAUGUCUCUUGGGGGUGGGGCCCACUAGGGUGAAUCUGGCUUGCUCUUCUGUUUGAUGUUGUUGUACCUCAGCUGCCUCAGGGCUGGGUUUAGACACCCCUUCCCCCACCCCCACUCCGUACUCCCUGUUGUGCUUCCCUUCCUAUUUAGUCCCCUCUUGCGGUCGCACUAGUGUGGAAUUCUCGGGUGUCAAGG
B2: ENSMUSG00000090935.77|Synj2bp (ssRNA)
RNA: GGGAGUUCUACAGUCCGACGAUCGCUUCGAUAUCCGCAUGCUACUUUGUCAGCAUAGGCAGGAGUCCUUUAGGAUUUCUGCCUAUCAGUAAAAGAAGUAUGUAACCCAAGUUCUACCUUCAGUGGAUUAAAGUUUCAUUAAGUGAAAAUGGAAAGAAAGUAGAAUUACUUGGUAAGAGGCCAAAUGAGGAUACAGAGGCUGAAGAAGAUUGAAAGGAGCUAGUGUAAACAAACAAACAAACAAACAAACAAAAAACCAAACCCCAAAACAAAAACAAAAACAAAACAAAAUUGGAGAAAGCAGCUCUUGCGGUCGCACUAGUGUGGAAUUCUCGGGUGUCAAGG
B3: ENSMUSG00000090935.604|Synj2bp|54:59 (ssRNA)
RNA: GGGAGUUCUACAGUCCGACGAUCGCUUCGAUAUCCGCAUGCUACUAAUAGACACUGUUUGCUUCAGUUGUUUUUGUUUCCUUUUCCUACAGUUUUCACACACGGUGAUUUCAUUUAAUUAAUUGGACAGUCUAGCCACAGGCAACAAAUAGAAAUAGUAUUUGUAAUUAUAGUCUAUGCCAGGGACUGUCUUAAACUGAUUAGUAACACUAUGACUUACCCUGAGAUCUAAGUAUUGCUAUAAAGAGACUGAAGAGGAGAGAAUAAAGUAUUUUCCUAGGACUACAUAGUUGGUAAAAGAGAACUCUUGCGGUCGCACUAGUGUGGAAUUCUCGGGUGUCAAGG
B4: ENSMUSG00000035279.10|Ssc5d|99:105 (ssRNA)
RNA: GGGAGUUCUACAGUCCGACGAUCGCUUCGAUAUCCGCAUGCUAAUGCCUUCAAACCACCCAGAAGCCAGACCUUACACUCAGCUUCAGACCACCUCACUCAAGGGCCAACCCCUAAUCACAACCCAGAUCCUUUUGGGCCAACACACACCCCAUUACCACCAGUAAGGGUCAUGGCUUGUGAGCCACCUGCCUUGGUGGAGCUGGUAGGUGCUGUGAGGGAGGUGGGUGACCAGCUGCAGAGACUGACCUGGGUCCUGGAGCAGGACCGGCAGGAGCGCCAAGUCCUGGCACUGGGCCUAGCCCUCUUGCGGUCGCACUAGUGUGGAAUUCUCGGGUGUCAAGG
B5: ENSMUSG00000031028.241|Tub (ssRNA)
RNA: GGGAGUUCUACAGUCCGACGAUCGCUUCGAUAUCCGCAUGCUAGGUUCUGGGGCUGGGCUUGGACACGCCCUCCAUUGGGAUGGCACCACUCAUCUGGUGGGCUUGGGAACUCCAAGCUCUUGCCUGUGUGCCAUCUGUGAGAAGCUUCUUGGAGCUGAGACACCAGAGGGAAGCAAAGAGCAUUUAGACAUUGCUUUUUGCUUUGAAAUAGAUAUGUUUGGAAACGCUAAGUAGAAGUUUAAAAAGUAGAGUCAUGUAGAGUCAUGCUUUGAAUAUGUGGGUCAUGCUUUAGAUAUGAAGAGCUCUUGCGGUCGCACUAGUGUGGAAUUCUCGGGUGUCAAGG
B6: ENSMUSG00000061578.211|Ksr2 (ssRNA)
RNA: GGGAGUUCUACAGUCCGACGAUCGCUUCGAUAUCCGCAUGCUAUGACACAAGAGGCAAAGCUGUCCCUAAGCAGAGAAUUAGCAGGGUUAGCCAGACAGCAAAAUCCAUGUAAACAUACAAAACCACCCCCCCUUUUUGAGUGGCCCUAUUGGAUGUACACACUAGGACCAAGCACGGGUCCAAAGCAGGAAGACUGAUUGACAGUAGUCACACUUCUAGAGAGAUGUACCCCAUGACACUUUCAAGUCUUUUCAGAACCUUCUCACCCCUUUGCAAAGCUCUUGCCGUCUGCACCCGGGACCCUCUUGCGGUCGCACUAGUGUGGAAUUCUCGGGUGUCAAGG
B7: ENSMUSG00000090935.117|Synj2bp (ssRNA)
RNA: GGGAGUUCUACAGUCCGACGAUCGCUUCGAUAUCCGCAUGCUAUUUGCCCUCACCAUGGUAGCAGUUUGGGCCUUCGUGAGAUACCGAAAGCAGCUUUGAAAUGCUUGCUGUCUUCCAGUGUGUCCAAUGAACUCUCUCUCUCACUCACCAUCUCUGACAUCCUCCCAUAUUCUUUCUCCUCCACAUAGCCAAUACAAGAUUUAAAGUGACUGCUUAUCACCCAAAACCCUGCUAUUCAAAAUCUCCUAUUCUAAUGGAAGAGUACAGGGGUUAUUUGAAGAAAAGCUGUGGUGGUGUGUGUGCUCUUGCGGUCGCACUAGUGUGGAAUUCUCGGGUGUCAAGG
B8: ENSMUSG00000061578.735|Ksr2 (ssRNA)
RNA: GGGAGUUCUACAGUCCGACGAUCGCUUCGAUAUCCGCAUGCUAUGUAUCAAGACCUUGGAGUUGUCUAAGGCUGUGGGUUUUAAAUACCUGCUGCAGGCCUCCCAUCUCUGGCUCUUUGUUUCCACUCUGGCCCAAGUUUGAGUCUCCAUAUGGGCCCUUCCUGUCCUCAUGCCCUGCCUGUCUUCAUUCCACCCAUCCACCCUCCUAAGGAUUGGUCUUGUUCCGAGAGUGAUCCUGGUAACGCCAAGCCUCCCUCUGCCCCUGUGUUGGCUUCUGUGACGGACUACCACACACCAAGAGGUCUCUUGCGGUCGCACUAGUGUGGAAUUCUCGGGUGUCAAGG
B9: ENSMUSG00000029028.148|Lrrc47 (ssRNA)
RNA: GGGAGUUCUACAGUCCGACGAUCGCUUCGAUAUCCGCAUGCUAUUGAGAACAUCAUGUUGUGAGUGUAAUCUUCUUAGAGCUUGUUUCCAGGCACCGUGCUGCCGCCAUGCUCCCAGGGCAGCAUCUGCCUUCCACGGCUGUGCUUGGAACUGUAGUGCUGGUCGUUGUUGGCACAUCUGCGCCUUGGCCAAGGAAGUUAUCUAUGUCCGUGUAGUCCUUUGUAGUCAGACAGAUGCUUCGUGGACUGUGCCUCACACAUGGCCCUGCAGGCUCCAUGUCAGCGUGUCCCACUAUUCAUGUCCCUCUUGCGGUCGCACUAGUGUGGAAUUCUCGGGUGUCAAGG
B10: ENSMUSG00000004113.103|Cacna1b (ssRNA)
RNA: GGGAGUUCUACAGUCCGACGAUCGCUUCGAUAUCCGCAUGCUAAUCCUAAGCAGGAGGUAGCUGAGUUGAGAUGGACCCAGCAAAUCCAAAUCCUAUGUCAUGGCCUCCAGCAUCCAGGGUGGGUCCUUGGGACUUUUCUUAGGAGGGACUUUCUGAGCCUCGUGGAGAGUGUGGUUUGUCCAAAUGUGUGGCAUGGGAGAUAGGGUACCCCUGAAAGCAAGGAAAGGAGCCCAGCUGUGGCCUGGUAGCACCUGCCGGCACCAGUGAUCUCACGUCUCUUGUGGUCUUGGAGUCAAAUAGCACUCUUGCGGUCGCACUAGUGUGGAAUUCUCGGGUGUCAAGG
B11: ENSMUSG00000061578.1429|Ksr2|169:173 (ssRNA)
RNA: GGGAGUUCUACAGUCCGACGAUCGCUUCGAUAUCCGCAUGCUAAGAUCUGUCUUGCUCUCUGUCUCUCUCACUCAUUGCCAACAUGUUGCUGGGAAAGAAUAUUUGAUUUAGAUGCCAAUCAGGAAGGCAAGUAGGAUGGAUGGAUGAGUGAGUGGAUAGGUAGGUAUAUAAAUGGAUGGAUGGGUGAUGGAUGGGUAAAUGAAUGGAUAGCAUACUGAAUGAAUGGAUGAUGGAUGAAUGGAUGGGUAGGUGGGUAGAUAGGUAUAUGAAUGAAUGGAUGAAUGGAUGGGUGAAUGGAUGGACUCUUGCGGUCGCACUAGUGUGGAAUUCUCGGGUGUCAAGG
B12: ENSMUSG00000035279.28|Ssc5d (ssRNA)
RNA: GGGAGUUCUACAGUCCGACGAUCGCUUCGAUAUCCGCAUGCUACAUUACCACCAGUAAGGGUCAUGGCUUGUGAGCCACCUGCCUUGGUGGAGCUGGUAGGUGCUGUGAGGGAGGUGGGUGACCAGCUGCAGAGACUGACCUGGGUCCUGGAGCAGGACCGGCAGGAGCGCCAAGUCCUGGCACUGGGCCUAGCCCAGUUGGUAGAGGCUGCUCAGGGGUUGGGGCAGCUGAGUGAGACUGUAAAGAGGCUAGCAGAGGUGGCCUGGCCCCCCAGCACUCCUGUGCCCAUGACCACCACCACACUCUUGCGGUCGCACUAGUGUGGAAUUCUCGGGUGUCAAGG
B13: ENSMUSG00000031028.488|Tub|93:99;130:136 (ssRNA)
RNA: GGGAGUUCUACAGUCCGACGAUCGCUUCGAUAUCCGCAUGCUAAGGAGGAGCUGAGAUGUGCACCCUUUUAAAUGAACAUGGGGUGGUGAUGGUGCCUUAACAAUCUUGACACUAAGGUGAAGCAAGCAAGUAAGCACACACCCUCUGGGAAGACAGGAGUCGGAAGCCAAGCACACACGCAACAGUCUGGAAGAGAGCUUUUGGUAAUCAUACCGUCUUCAGUGACAAGGCAACAAUGCUGUAAAGUGGGUUUGUUUGGUUUUGUUUUUUCUUUCUCUUUUAUGGAAAUGGCAGGUCUAUUUCUCUUGCGGUCGCACUAGUGUGGAAUUCUCGGGUGUCAAGG

Sequence of TDP-43 (Q13148 whole entry): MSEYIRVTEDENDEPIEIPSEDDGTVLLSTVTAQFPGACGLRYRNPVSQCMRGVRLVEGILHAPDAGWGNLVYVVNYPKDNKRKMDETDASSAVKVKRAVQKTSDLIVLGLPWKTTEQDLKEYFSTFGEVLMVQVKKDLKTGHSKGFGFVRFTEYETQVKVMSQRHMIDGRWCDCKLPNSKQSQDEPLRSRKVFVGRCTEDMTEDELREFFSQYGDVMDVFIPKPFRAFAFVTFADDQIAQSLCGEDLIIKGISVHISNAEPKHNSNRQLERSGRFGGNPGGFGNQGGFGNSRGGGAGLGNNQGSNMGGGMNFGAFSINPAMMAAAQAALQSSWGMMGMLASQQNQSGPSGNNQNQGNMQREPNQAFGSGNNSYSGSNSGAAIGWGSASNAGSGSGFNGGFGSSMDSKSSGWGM

This test concerns the target TDP-43 (Homo sapiens, UniProt Q13148 1-414). The test can be described thus: RNA Bind-n-Seq with designed 260-mer pool; 25 mM Tris-HCl, 150 mM KCl, 3 mM MgCl2, BSA (printed 500 mg/mL), 20 units/mL SUPERase IN; pH not stated; 500 nM RNA pool, 1 h, 4 C; TDP-43 5, 50, 500 nM; high values mean tight binding. To be noted: protein: recombinant; tags: SBP (GST cleaved off with PreScission; pGEX-GST-SBP). An outline of the steps:
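In 25 mM Tris-HCl, 150 mM KCl, 3 mM MgCl2, BSA and SUPERase IN, 500 nM of an in vitro-transcribed 260-nt 3′ UTR oligo pool was incubated for 1 h at 4 °C with SBP-tagged TDP-43 (5, 50 or 500 nM) captured on streptavidin beads. RNA remaining after washes was biotin-eluted, reverse transcribed, PCR-amplified and sequenced. Binding, R, is the bound-sample abundance of each oligo, normalized to mapped reads, divided by its abundance in input. Each duplicate used a separate, independent protein batch.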
Turning to B1, the binding signal is 3.16 R (bound/input frequency ratio). As to B2, the binding signal was 0.858 R (bound/input frequency ratio).

B3: the binding signal was 0.0675 R (bound/input frequency ratio). In the case of B4, the binding signal was 1.24 R (bound/input frequency ratio). As to B5, the binding signal is 0.949 R (bound/input frequency ratio). Turning to B6, the binding signal is 0.667 R (bound/input frequency ratio). The same measure for B7: 1.43 R (bound/input frequency ratio); for B8: 1.36 R (bound/input frequency ratio). Consider B9, for which the binding signal was 1.13 R (bound/input frequency ratio). For B10, the binding signal is 1.15 R (bound/input frequency ratio). With B11, the binding signal is 5.89 R (bound/input frequency ratio).

In the case of B12, the binding signal is 0.915 R (bound/input frequency ratio).

For B13, the binding signal is 0.906 R (bound/input frequency ratio).

(Values after article PMC12864922, “TDP-43 directly inhibits mRNA accumulation in neurites through modulation of mRNA stability”.)
